Source: PubChem (National Center for Advancing Translational Sciences (NCATS))
Marburg entry – qHTS for Inhibitors of binding or entry into cells for Marburg Virus. AID 720532, 2013. Potency, µM (top dose mostly 49.2 µM), for inactives: at the top dose activity change, negative = inhibition, usual class: inhibitors. Marburg virus pseudotype entry/binding inhibition, cell-based. hit rate 6.5% among 18,000
LASV entry inh – qHTS for Inhibitors of binding or entry into cells for Lassa Virus; Potency, µM (top dose mostly 49.2 µM), without a hit: at the highest dose activity change, negative = inhibition, most hits filed as inhibitors; hit rate 4.1% among 18,000; Lassa virus pseudotyped entry inhibition, cell-based qHTS
* hit, by the source's call; ! = not confirmed by another sample; [ ] = dose if it differs, or a comment. Rows were chosen to be rich in hits. Some 8% of all compounds tested hit in one or more screens of this group. Calls come from the whole dose curve; tested in HEK293 cells. % is set by controls: 0 for no effect and ±100 for the full control effect; potency is the fitted concentration of half-maximal effect.

Results for COc1ccc(CN2CCC3(CCC(CNC(=O)C4CCCO4)O3)CC2)c(C)c1C (stereo not given) ?
Marburg entry: 1.26µM*; LASV entry inh: -10.3%

What do the screens show for `CN[C@@H]1CCc2[nH]c3ccc(C(N)=O)cc3c2C1`?
Marburg entry: 7.8%; LASV entry inh: -12.3%

Results for CCCCCC(=O)O[C@@]1(C(C)=O)CCC2C3CCC4=CC(=O)CC[C@@]4(C)C3CC[C@]21C (stereo not given in full) ?
Marburg entry: 10µM*; LASV entry inh: 22.4µM*

What do the screens show for `Nc1nc2c(ncn2[C@@H]2O[C@H](COP(=O)(O)OP(=O)(O)O)[C@@H](O)[C@H]2O)c(=O)[nH]1`?
Marburg entry: 14.7%; LASV entry inh: 21.8%

How did C=C1c2cccc(C(F)(F)F)c2O[C@H](C(=O)OCC)[C@@H]1CCC(C)C do in these assays?
Marburg entry: -12.1%; LASV entry inh: 4.4%

What do the screens show for `CCN(CC)C(=O)N[C@H]1C[C@@H]2c3cccc4[nH]cc(c34)C[C@H]2N(C)C1`?
Marburg entry: 5.2%; LASV entry inh: -7.8%

How did COc1cc(N)c(Cl)cc1C(=O)OCCN1CCCCC1 do in these assays?
Marburg entry: -16.6%; LASV entry inh: 4.9%

What do the screens show for `c1ccc(-c2[nH]ncc2-c2ccnc(-c3ccc(OCCN4CCOCC4)cc3)c2)nc1`?
Marburg entry: -19.1%; LASV entry inh: -14.4%

How did O=C1NCCN1CCN1CCC(c2cn(-c3ccc(F)cc3)c3ccc(Cl)cc23)CC1 do in these assays?
Marburg entry: 11.2µM*; LASV entry inh: 22.4µM*

How did O=S1(=O)N[C@@H](Cc2ccccc2)COc2c(Cl)cccc21 do in these assays?
Marburg entry: 3.8%; LASV entry inh: 7.7%

What do the screens show for `CCCCCCCCCCCCCCCC[N+](C)(C)CCN(Cc1ccc(OC)cc1)c1ncccn1`?
Marburg entry: -10.8%[17.8 µM]; LASV entry inh: 4.3%[17.8 µM]

Results for COc1cc(CN2CCN(CCCSc3cc(C(C)(C)C)c(O)c(C(C)(C)C)c3)CC2)cc(OC)c1OC ?
Marburg entry: 2.82µM*; LASV entry inh: 20µM*

Results for Cc1c2ccncc2c(C)c2c1[nH]c1ccccc12 ?
Marburg entry: 4.47µM*; LASV entry inh: 0.2%[17.8 µM]

Results for C=CCN1C(=O)[C@]2(OCCC=C[C@H]2C)c2c(Br)cccc21 ?
Marburg entry: 53.5%[8.59 µM]; LASV entry inh: -0.7%[8.59 µM]

Results for c1ccc(C(O[C@H]2CCCN(CCc3ccc4c(c3)OCO4)C2)c2ccccc2)cc1 ?
Marburg entry: inconclusive; LASV entry inh: -4.1%

How did Cc1cc(C(=O)N2CCOc3ccc(CN4CCC(Oc5cccnc5)CC4)cc3C2)c(C)o1 do in these assays?
Marburg entry: inconclusive; LASV entry inh: -1.7%

What do the screens show for `CCCC[C@@H]1CN2[C@@H](CC[C@H](C)[C@@H]2c2ccc(Br)cc2)C(=O)O1`?
Marburg entry: 5.3%[8.59 µM]; LASV entry inh: 4.8%[8.59 µM]

What do the screens show for `CCCCCCCCCCCCCCCC[N+](C)(C)C`?
Marburg entry: 8.91µM*!; LASV entry inh: inconclusive

How did CC1CC[C@@]2(OC1)OC1C(O)C3C4CC[C@H]5CC(O[C@@H]6O[C@@H](CO)[C@H](OC7OC(CO)C(O)C(OC8OCC(O)C(O)[C@H]8O)[C@@H]7O[C@@H]7OC(CO)[C@H](O)[C@@H](O[C@@H]8OC(CO)C(O)C(O)C8O)C7O)C(O)C6O)C(O)C[C@]5(C)C4CC[C@]3(C)C1C2C (stereo not given in full) do in these assays?
Marburg entry: inconclusive; LASV entry inh: 14.1µM*

What do the screens show for `COc1cc2ncnc(Nc3cccc(Cl)c3)c2cc1OC`?
Marburg entry: 14.1µM*!; LASV entry inh: 15.8µM*!

Results for COc1cc(=O)n2c(c1C(=O)N(C)Cc1nonc1C)CCN(C(=O)c1cc(C)ccc1C)CC2 ?
Marburg entry: -1.2%; LASV entry inh: -7.6%

What do the screens show for `CCCC[C@]12Cc3ccccc3[C@H](O1)c1c(cc(-c3ccccc3)oc1=O)O2`?
Marburg entry: inconclusive; LASV entry inh: -20.2%[8.59 µM]

What do the screens show for `COc1cc(Nc2ncc(-c3ccccc3)o2)cc(OC)c1`?
Marburg entry: 58.0%; LASV entry inh: 110.3%

How did CNCC/C=C/c1cccnc1 do in these assays?
Marburg entry: -3.6%; LASV entry inh: -22.9%

How did O[C@@H]1[C@@H]2c3cc4c(cc3CN3CCC(=C[C@@H]1O)[C@H]23)OCO4 do in these assays?
Marburg entry: 2.51µM*; LASV entry inh: inconclusive

Results for O=C(OCc1cn([C@H]2C[C@H](c3ccccc3)N(C(=O)C3CCCCC3)C[C@H]2O)nn1)c1ccccc1 ?
Marburg entry: 16.8%; LASV entry inh: 8.1%

What do the screens show for `O=S(=O)(N[C@@H](CO)Cc1ccccc1)c1ccc(Br)cc1F`?
Marburg entry: 22.3%; LASV entry inh: 10.0%

What do the screens show for `C[C@@H]1CC[C@H]2C(=O)N(Cc3ccccc3)C[C@@H](O)CN2[C@@H]1c1cccc(Br)c1`?
Marburg entry: -22.0%[8.59 µM]

How did CC(C)[C@@H](C)/C=C/[C@@H](C)[C@H]1CC[C@H]2/C(=C/C=C3\C[C@@H](O)CC[C@@H]3C)CCC[C@]12C do in these assays?
Marburg entry: 12.7%; LASV entry inh: 22.4µM*

Results for C#CCCCON=C1C[C@@H](O)[C@H](O)[C@H]2[C@@H]3C(=O)N(c4cccc(Oc5ccccc5)c4)C(=O)[C@@H]3CC[C@@H]12 ?
Marburg entry: 31.0%[8.59 µM]; LASV entry inh: 8.4%[8.59 µM]

Results for O=C(OCc1cn([C@@H]2CN(C(=O)c3cccs3)[C@@H](c3ccc(Cl)cc3)C[C@@H]2O)nn1)c1ccccc1 ?
Marburg entry: -7.8%; LASV entry inh: 4.1%

How did Cn1ccc2c(-c3ccccc3Cl)cc3c(c21)C1CCC3C1 (stereo not given) do in these assays?
Marburg entry: -20.2%; LASV entry inh: 17.3%

How did CC(=O)OC[C@H]1O[C@@H](ON=C(C)CCN2CCCCc3nc(C)c(C)cc32)[C@H](OC(C)=O)[C@@H](OC(C)=O)[C@H]1OC(C)=O do in these assays?
Marburg entry: 1.0%[8.59 µM]; LASV entry inh: -10.3%[8.59 µM]

How did CCC(=O)OC1CCC2C3CCc4cc(O)ccc4C3CC[C@]12C (stereo not given in full) do in these assays?
Marburg entry: 0.001µM*; LASV entry inh: 158µM*

Results for CC1=CC2C(=O)c3cccc(O)c3C(=O)C2C(O)=C1 (stereo not given) ?
Marburg entry: 10.8%; LASV entry inh: -5.0%

What do the screens show for `COc1ccc(S(=O)(=O)NCc2nc(N3CCCC3)c3cccc(C)c3n2)cc1OC`?
Marburg entry: inconclusive; LASV entry inh: -12.6%

How did O=C(c1cnn(-c2nccc(-c3ccccc3C(F)(F)F)n2)c1C1CC1)N1CCN(CCO)CC1 do in these assays?
Marburg entry: inconclusive; LASV entry inh: -11.8%

What do the screens show for `COC[C@H]1O[C@@H]2O[C@@H]1[C@@H](C=Cc1ccccc1)C[C@H]2C`?
Marburg entry: 5.3%[8.59 µM]; LASV entry inh: 19.6%[8.59 µM]

What do the screens show for `Cc1ccc(S(=O)(=O)/C=C\C#N)cc1`?
Marburg entry: 10µM*; LASV entry inh: 15.8µM*

How did COc1ccc2c(c1)-c1nc(-n3ncc(C(=O)N(C)CC4CCCN(C)C4)c3C)ncc1CC2 (stereo not given) do in these assays?
Marburg entry: inconclusive; LASV entry inh: -5.1%

How did CC#CCN1c2ccccc2[C@]23CCC(=O)N(Cc4ccco4)C2=NC(C(=O)OC)=C(C(=O)OC)[C@H]13 do in these assays?
Marburg entry: inconclusive; LASV entry inh: -19.8%[8.59 µM]

How did CC(C)(C)c1cc(O)ccc1O do in these assays?
Marburg entry: 12.6µM*!; LASV entry inh: 14.1µM*!

How did CN(C)c1ccc2[nH]c(O)c(C=Nc3ccc(S(N)(=O)=O)cc3)c2c1 do in these assays?
Marburg entry: -21.6%

Results for O=c1c(O)cc(C2Oc3cc(O)cc(O)c3CC2O)cc2c(C3Oc4cc(O)cc(O)c4CC3O)cc(O)c(O)c12 (stereo not given) ?
Marburg entry: 12.6µM*; LASV entry inh: 5.0%

Results for CN(CCc1ccc(Cl)c(Cl)c1)[C@H]1CCCC[C@H]1N1CCCC1 ?
Marburg entry: 6.31µM*; LASV entry inh: 17.8µM*

How did CCOc1ccc2nc3cc(N)ccc3c(N)c2c1 do in these assays?
Marburg entry: 1.8%; LASV entry inh: 21.7%
